Screens as filed in PubChem.
In the library only some 11% were active in any assay of this set; here they are far more common.
RORg inh = inhibitors of mouse ROR gamma transcriptional activity. P51450. Drosophila S2 Gal4-RORgamma UAS-luciferase reporter, 20 h. Potency, µM (top dose mostly 53.6 µM), for inactives: at the highest dose activity change, negative = inhibition, hits mostly inhibitors. actives 5.4% (n = 310,000). AID 2551; also: potency is read from the fitted curve at half-maximal effect; % is scaled to controls: 0 for no effect and ±100 for the full control effect; nearly all actives have a fitted effect of over 60% in size
Target sequence (P51450 whole entry, looked up, the tested form may be a part): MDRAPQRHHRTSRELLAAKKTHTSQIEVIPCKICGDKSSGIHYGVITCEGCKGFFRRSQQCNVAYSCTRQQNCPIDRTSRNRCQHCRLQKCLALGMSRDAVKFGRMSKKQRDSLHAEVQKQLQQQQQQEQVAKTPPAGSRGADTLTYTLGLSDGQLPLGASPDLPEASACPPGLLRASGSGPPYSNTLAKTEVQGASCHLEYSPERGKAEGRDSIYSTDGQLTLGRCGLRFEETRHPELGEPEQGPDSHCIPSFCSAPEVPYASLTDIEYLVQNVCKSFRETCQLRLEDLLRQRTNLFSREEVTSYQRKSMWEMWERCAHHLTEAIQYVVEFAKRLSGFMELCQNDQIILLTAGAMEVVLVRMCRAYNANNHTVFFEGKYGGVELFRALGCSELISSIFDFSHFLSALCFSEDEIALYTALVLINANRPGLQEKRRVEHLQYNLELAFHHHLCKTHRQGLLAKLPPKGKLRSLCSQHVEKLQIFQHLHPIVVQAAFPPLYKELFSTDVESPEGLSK
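Stably transfected Drosophila Schneider cells are the test system, with ROR gamma fused to Gal4 and luciferase under UAS control; luminescence is read after 20 hr of 700 uM copper sulfate induction at ambient temperature.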
MCF10A rereplic = induces DNA re-replication in MCF 10a normal breast cells; MCF 10A DNA re-replication, Hoechst nuclear intensity, 48 h; Potency, µM (highest dose often 46.1 µM), for inactives: top-dose activity, positive = re-replication, actives largely listed as activators; actives 2.9% (n = 350,000); also: potency is read from the fitted curve at half-maximal effect; % of control where 0% means no effect; nearly all actives have a fitted effect of over 50% in size
SW480 rerep = DNA re-replication induction in SW480 cells; SW480 DNA re-replication, Hoechst DNA content imaging, 48 h; Potency, µM (doses to about 46.1 µM), without a hit: at the highest dose re-replication activation, actives largely listed as activators; actives 1.8% (n = 340,000); also: potency is read from the fitted curve at half-maximal effect; % of control where 0% means no effect; nearly all actives have a fitted effect of over 55% in size
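Quantitative HTS format with DMSO vehicle controls; 48 hr drug incubation at 37 C, then 40 min Hoechst staining and scanning imager measurement at 405 nm excitation.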
VP16 counter = Gal4-VP16 reporter inhibition counter-screen; Drosophila S2 Gal4-VP16 UAS-luciferase, luminescence, 20 h; actives 3.5% (n = 310,000); Potency, µM (titrated, usually from 53.6 µM), inactives show top-dose activity, negative = inhibition, actives largely listed as inhibitors;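 also: Gal4-VP16 expression switched on by copper sulfate through the metallothionein promoter; potency is read from the fitted curve at half-maximal effect; % is scaled to controls: 0 for no effect and ±100 for the full control effect; nearly all actives have a fitted effect of over 50% in size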
IL-1B inflam inh = inhibitors of inflammasome signaling (IL-1 beta secretion) | THP-1 LPS/ATP IL-1B secretion, AlphaLISA, 16 h; hits give low values | activity change, % at 57.5 µM | actives 4.7% (n = 360,000) | AID 743279; in the data active = activity change below about -50%; inconclusive = mostly about -30% to -49%; also: % is scaled to controls: 0 for no effect and ±100 for the full control effect
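THP-1 cells pretreated 1 hr with compounds (up to 57.5 uM final), then stimulated with LPS (250 ng/mL final) plus ATP (1.25 mM final); secreted IL-1B measured by AlphaLISA after 16 hr, decreased signal indicating inhibition.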
* = called active by the depositor; ? = inconclusive; · = no result given; [ ] = another dose, or the depositor's remark. Unless noted, calls follow the shape of the dose curve; as a rule, active = well fitted curve in the direction sought with a large enough effect; inconclusive = small, poorly fitted or top-dose-only effect, or another doubt; inactive = no such curve, though single readings can be large; an effect the other way counts as inactive or inconclusive.

SMILES	RORg inh	MCF10A rereplic	SW480 rerep	VP16 counter	IL-1B inflam inh
CC[C@@H](C)[C@H](NC(=O)OCc1ccccc1)c1nnc([C@@H](NC(=O)OCc2ccccc2)[C@@H](C)CC)o1	-19%	-20%	2%	-18%	-9
CC(Sc1nc2ccccc2c(=O)n1C)C(=O)Nc1ccc2c(c1)OCCO2 (stereo not given)	·	?	?	·	22
CCn1c(C(=O)N2CCC(Cc3ccccc3)CC2)cc2sccc21	8%	21µM*	1%	3%	-15
Cc1ccc(C)c(-c2csc(NC(=O)c3cnccn3)n2)c1	0.5µM*	-1%	-2%	1.3µM*	-12
CNS(=O)(=O)c1ccc2c3c(cccc13)C(=O)N2C	-6%	-6%	?	26%	-84*
O=C(O)CCC1CCCC1	-13%	·	·	-8%	·
Cc1cc(C)c(C)c(S(=O)(=O)NCCN2CCOCC2)c1C	1%	4%	0%	-3%	6
CCN1C(=O)[C@H]2[C@H]3CN=C(SCc4ccc(C(=O)OC)cc4)N3[C@@](C)(C(=O)OC)[C@H]2C1=O	·	27%	-4%	·	-8
CC(=NO)c1ccc2c(c1)C(=NO)c1ccccc1-2	·	-7%	-8%	·	-9
S=c1[nH]nc(-c2ccc(Cl)cc2)n1/N=C/c1ccco1	3.2µM*	18%	0%	?	-8
CC(C)CCn1c(=O)c2ccccc2n2c(=S)[nH]nc12	4µM*	19%	-6%	13µM*	27
NC(=O)c1ccc(Nc2nc(C(N)c3ccccc3Cl)cs2)cc1 (stereo not given)	·	·	·	·	-17
CC1S/C(=N/N=C2CCC(C(C)(C)C)CC2)NC1=O (stereo not given)	2.5µM*	-1%	-4%	5µM*	51
C/C(=N\NC(=O)c1nonc1N)c1cccs1	0.32µM*	0%	-3%	1%	11
Cc1cccn2c(=O)c3cc(C(=O)NCC4CCCO4)c(=N)n(CCc4ccccc4)c3nc12 (stereo not given)	-3%	26%	?	-7%	35
CCN(CC(=O)Nc1ccc(C(=O)OC)cc1)Cc1ccccc1	-2%	14%	-6%	10%	8
Cc1cc(NC(=O)c2cncc(Br)c2)ccc1NC(=O)c1cc2ccccc2o1	?	2.9µM*	?	11µM*	?
O=C(C[C@@H]1C/C=C\C[C@@H](Cc2ccc(F)cc2)C(=O)OC[C@H]2CCCN2C1=O)NCCO	·	-3%	-5%	·	5
CCc1ccc(-c2nc(CN3CCC(C(=O)NCCc4ccc(OC)c(OC)c4)CC3)c(C)o2)cc1	0%	26%	4%	-11%	-54*
CC#CC[N+](C)(C)CCCCCCCCCC	7%	0%	21%	-13%	-59*
CCOC(=O)c1c(C)n(-c2ccc(OC)cc2)c2ccc(O)c(CN(C)C)c12	-13%	11%	?	-8%	-30
FC(F)(F)c1cccc(NC(=S)NNC(=S)NCc2ccccc2)c1	?	?	-12%	?	-15
COc1ccc(C(=O)NC(=S)N2CCN(C)CC2)cc1Br	0.45µM*	-8%	0%	2.8µM*	7
O=[N+]([O-])c1ccc(Sc2cccc[n+]2[O-])c2nonc12	1µM*	?	?	1µM*	-98*
CCN1CCN(c2ncc3c(n2)CC(c2cc(OC)c(OC)c(OC)c2)CC3=O)CC1 (stereo not given)	19%	21µM*	4.1µM*	-19%	26
SMILES	RORg inh	MCF10A rereplic	SW480 rerep	VP16 counter	IL-1B inflam inh
Cc1ccc(C2=[N+]([O-])C3(CCCCC/C3=N\NC(N)=O)N(O)C2(C)C)o1 (stereo not given)	1%	-10%	-4%	-24%	-1
CC(=O)Nc1cccc(NC(=O)CSc2ncc(-c3ccc(Cl)cc3)n2Cc2ccco2)c1	?	16µM*	-14%	?	-22
Cn1cnc([N+](=O)[O-])c1Sc1nc(N)nc2c1ncn2C1CC(O)C(CO)O1 (stereo not given)	·	2.1µM*	7.3µM*	·	-15
CCOc1ccc(S(=O)(=O)N2CCN(C)CC2)cc1NC(=O)c1ccccc1F	4µM*	-4%	3%	?	·
COc1ccc(S(=O)(=O)N(C)C)cc1NC(=O)COC(=O)C1CC1	·	3%	1%	·	0
CC1(C)Cc2c(c(N3CCOCC3)nc3sc4c(NN)ncnc4c23)CS1	7.9µM*	23µM*	?	7.1µM*	64
CCOc1ccccc1CNC(=O)C1CCCN(c2ncnc3c2nc2n3CCCCC2)C1 (stereo not given)	-5%	44%	0%	18%	-53*
OCc1nc2ccccc2n1CCOc1ccccc1	·	-6%	0%	·	-24
CCOC(=O)CC(=O)COc1nc2cc3c(nc2o1)CCCC3	2%	-3%	5%	0%	-3
Cc1nn(Cc2ccc(C(=O)Nc3nccs3)cc2)c(C)c1Cl	13µM*	5.8µM*	-4%	?	3
CCNc1ncc2ncc(=O)n(Cc3cccs3)c2n1	-29%	·	·	3%	·
CCN(CC)CCOC(=O)CCc1cccc2ccccc12	-5%	3%	-3%	-9%	0
COc1c(O)cc2c(-c3ccccc3)cc(=O)oc2c1OC	?	·	·	3%	·
COc1ccc(NC(=O)CCSc2ccc(C)cc2)cc1	-2%	7%	-1%	13%	21
COc1ccc(CCN2CCCC(CN(C)Cc3cc(OC)ccc3OC)C2)cc1 (stereo not given)	0%	0.65µM*	-7%	-8%	?
COc1ccc(N2C(=O)CC(Sc3n[nH]c(-c4cccc(C)c4)n3)C2=O)cc1 (stereo not given)	23%	110%	-49%	?	-30
Cc1ccc(C)c(NC(=O)CCOc2ccccc2)c1	17%	0%	-3%	0%	1
CCOc1cc(C2NC(=O)CCC2[N+](=O)[O-])cc(Br)c1OCC (stereo not given)	13%	-3%	-1%	4%	-12
CCOc1cc(/C=C/C(=O)c2ccc(OC)c(CN3CCOCC3)c2)cc(Br)c1O	?	?	?	-12%	-96*
CC1(C(=O)Nc2ccc3c(c2)OCCO3)CCN1C(=O)C1(c2ccc(Cl)cc2)CCC1 (stereo not given)	·	·	·	·	30
Cc1ccc(NC(=O)c2ccc(F)cc2F)cc1	·	-11%	-8%	·	2
COc1ccc(Nc2oc(-c3ccco3)nc2S(=O)(=O)c2ccc(F)cc2)cc1	?	15µM*	?	-5%	-57*
CC(C)CCCC(C)C1CCC2C3CC(O)[C@@]4(O)CC(O)CC[C@@]4(C)C3CC[C@@]12C (stereo not given in full)	-27%	·	·	-15%	·
NC(=S)NC1CC2C=CC1C2 (stereo not given)	-21%	-6%	-22%	6%	35
